The source made the active and inactive calls. How the source made its calls: active means hit-call score of the fitted dose curve at least 0.9, where 1 is the maximum; inactive means score below 0.9.
These compounds were tested on Pro-epidermal growth factor (Homo sapiens) (UniProt P01133) (assay: LTEA_HepaRG_EGF: Life Technologies and Expression Analysis (LTEA) Assay for Epidermal growth factor (EGF) using HepaRG (AID 2283489)). Details: mRNA level, 48 h; actives raise or lower the signal.
Method: LTEA_HepaRG is a cell based, multiplexed-readout assay that uses HepaRG, a human liver cell line, with measurements taken at 48 hours after chemical dosing on a 96-well plate.LTEA_HepaRG_EGF is one of 102 assay component(s) measured in the LTEA HepaRG cell culture assay. It is a marker of Cell proliferation, survival, death.Data from the assay component LTEA_HepaRG_EGF was analyzed into 1 endpoint. This assay endpoint, LTEA_HepaRG_EGF, was analyzed with bidirectional fitting relative to DMSO as the negative control and baseline of activity. Using a type of inducible reporter, measures of mRNA induction for gain or loss-of-signal activity can be used to understand regulation of transcription factor activity. To generalize the intended target to other relatable targets, this assay endpoint is annotated to the growth factor intended target family, where the subfamily is EGF-like domain.
A total of 1060 chemcials from the ToxCast library were tested in eight-point concentration-response experiments. Cell culture and cytotoxicity assays were conducted at Thermo Fisher Scientific's Custom Services facility (Madison, WI). A single lot of human HepaRG cells (Thermo Fisher Scientific, Frederick, MD) was used for the cell culture experiments. 96-well format collagen type I coated plates of human HepaRG cells were prepared using established methods. Briefly, cryopreserved HepaRG cells were thawed, plated at a density of approximately 100,000 cells/well in HepaRG Thaw, Plate, and General Purpose media (HPRG770, Thermo Fisher Scientific), and incubated for 48 hours. 0.5% DMSO was selected as vehicle control to balance the requisite need of DMSO in HepaRG cultures to maintain differentiation (for example, baseline metabolism, proportions of hepatocytes vs. cholangiocytes), while enabling further hepatic receptor pathway activation (for example, PXR and CAR) in response to chemical exposure. 48 hours after plating, the culture medium was replaced with HepaRG Serum-Free Incudtion Media. Cells were exposed to each test chemical in duplicate and maintained in CO2 incubators for another 48 hours. Chemical plates were thawed to room temperature and 200x concentrations of treatment groups were prepared. 8-point conentration-reponse curves were made with the highest exposure at 100 uM, followed by half-log dilutions, all in 0.5% DMSO. Each test plate contained variouse controls, induction positive controls (1mM phenobarbital), cytotoxicity positive controls ([…] aflatoxin B1), vehicle controls (0.5% DMSO), and total lysis controls (0.5% DMSO). Cell morphology images were taken using an Essen IncuCyte FLR automated microscope, with six 96-well plates imaged in about 24 minutes. Images were captured and exported and JPEG files. Spent culture media was transfered to black-well plates for the LDH assay, and remaining media was sorted at -80 C for later use. Cells were treated with RLT buffer and frozen until shipped for gene expression analysis. Total RNA was isolated from the cell suspension in 75 uL of Buffer RLT (Qiagen, Germantown, MD 20874) by Quintiles/Expression Analysis (Durham, NC) using a custom isolation procedure. Total RNA from each plate well was transferred to a preamplification plate. Fluidigm's 96.96 Dynamic ArrayTM (Fluidigm, Amsterdam, the Netherlands) technology was used for gene expression analyses by quantitative reverse transcription polymerase chain reaction (qRT-PCR, performed by Quintiles/Expression Analysis, Durham, NC)89. Standard TaqManTM Assays (Applied Biosystems/ThermoFisher Scientific, Foster City, CA) were used to assess the expression of 93 genes selected based on their selectivity and sensitivity to important hepatic receptors known to be modulated by environmental chemicals; importance in human hepatocyte functionality; and hepatotoxicity. […]

| Compound | AC50 | outcome |
| --- | --- | --- |
| C#CCOS(=O)OC1CCCCC1Oc1ccc(C(C)(C)C)cc1 (stereo not given) | 29.4 µM (active) | – |
| CS/C(C)=N/OC(=O)N(C)SN(C)C(=O)O/N=C(\C)SC | – | inactive |
| CC1COC(Cn2cncn2)(c2ccc(Oc3ccc(Cl)cc3)cc2Cl)O1 (stereo not given) | – | inactive |
| CCCCC(CC)COC(=O)c1ccccc1C(=O)OCC(CC)CCCC (stereo not given) | – | inactive |
| COc1ccc(C(c2ccc(OC)cc2)C(Cl)(Cl)Cl)cc1 | – | inactive |
| CCCCOC(=O)c1ccccc1C(=O)OCCCC | – | inactive |
| CNC(=S)S | – | inactive |
| Cc1c(F)c(F)c(COC(=O)C2C(/C=C(\Cl)C(F)(F)F)C2(C)C)c(F)c1F (stereo not given) | 50 µM (active) | – |
| CCNc1nc(Cl)nc(NCC)n1 | – | inactive |
| COc1nc(NC(C)C)nc(NC(C)C)n1 | – | inactive |
| CCCCNC(=O)n1c(NC(=O)OC)nc2ccccc21 | – | inactive |
| CCOP(=S)(OCC)SCn1c(=O)oc2cc(Cl)ccc21 | – | inactive |
| CC(C)(C)c1ccc(CSc2cnn(C(C)(C)C)c(=O)c2Cl)cc1 | – | inactive |
| CC(Oc1ccc(Cl)cc1Cl)C(=O)O (stereo not given) | – | inactive |
| CN(C)C(=S)SSC(=S)N(C)C | – | inactive |
| Cc1cc(Cl)ccc1OCC(=O)O | – | inactive |
| COC(=O)C(C)Oc1ccc(Oc2ccc(Cl)cc2Cl)cc1 (stereo not given) | – | inactive |
| COc1cnc(OC)n2nc(NS(=O)(=O)c3c(OCC(F)F)cccc3C(F)(F)F)nc12 | – | inactive |
| C=CCC1=C(C)C(OC(=O)C2C(C=C(C)C)C2(C)C)CC1=O (stereo not given) | – | inactive |
| Fc1ccc(Oc2ccnc3cc(Cl)cc(Cl)c23)cc1 | 32.8 µM (active) | – |

| Compound | AC50 | outcome |
| --- | --- | --- |
| N#Cc1cc(Br)c(O)c(Br)c1 | 15.3 µM (active) | – |
| CCOC(=O)CC(SP(=S)(OC)OC)C(=O)OCC (stereo not given) | – | inactive |
| CCOC(=O)C(Cl)Cc1cc(-n2nc(C)n(C(F)F)c2=O)c(F)cc1Cl (stereo not given) | – | inactive |
| CCc1nn(C)c(C(=O)NCc2ccc(C(C)(C)C)cc2)c1Cl | 50 µM (active) | – |
| CCON=C(CC)C1=C(O)CC(c2c(C)cc(C)cc2C)CC1=O (stereo not given) | – | inactive |
| COC(=O)c1ccccc1C(=O)OC | – | inactive |
| COP(N)(=O)SC (stereo not given) | – | inactive |
| CCCC1COC(Cn2cncn2)(c2ccc(Cl)cc2Cl)O1 (stereo not given) | – | inactive |
| CCNc1nc(Cl)nc(NC(C)C)n1 | – | inactive |
| COP(=S)(OC)Oc1nc(Cl)c(Cl)cc1Cl | – | inactive |
| CON(C)C(=O)Nc1ccc(Cl)c(Cl)c1 | – | inactive |
| Oc1ccccc1-c1ccccc1 | – | inactive |
| CNC(=O)ON=CC(C)(C)SC | – | inactive |
| OC(c1ccc(Cl)cc1)(c1cncnc1)c1ccccc1Cl (stereo not given) | 34.1 µM (active) | – |
| CC(C)C1(C)N=C(c2nc3ccccc3cc2C(=O)O)NC1=O (stereo not given) | – | inactive |
| O=C(O)c1nc(Cl)ccc1Cl | – | inactive |
| CCOc1cc(Oc2ccc(C(F)(F)F)cc2Cl)ccc1[N+](=O)[O-] | 10.5 µM (active) | – |
| Cc1ccc(-c2c(Cl)nc(C#N)n2S(=O)(=O)N(C)C)cc1 | – | inactive |
| CC1=C(C(=O)Nc2ccccc2)SCCO1 | – | inactive |
| COC(=O)N(OC)c1ccccc1COc1ccn(-c2ccc(Cl)cc2)n1 | 12.1 µM (active) | – |

Source: PubChem BioAssay (EPA / NIEHS)
